Reference: the supplement of paper PMC4237247
Where a name gives a salt, the structure may show the parent alone.

The molecules below were run on HeLa (assay: percent cells in S phase; higher = more S arrest). Details: 10 µM; 20 h.
Description: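 HTS of 79,827 drug-like compounds at 10 uM. HeLa cells in 384-well plates were treated for 20 h, fixed, stained with Vybrant DyeCycle Green and scanned on an Acumen eX3 cytometer to give per-well cell cycle profiles (% cells in each phase). The plate Z' was 0.51. Only hits are listed: G1 hits >4 SD and S hits >5 SD from the mean.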

| Structure (SMILES) | percent cells in S phase |
| --- | --- |
| Cn1c(SCc2ccccc2)nc2ccccc2c1=O (hit class: S-phase inhibitor) | 20.6% |
| CC[C@@H](C(=O)[C@@H](C)[C@@H](O)[C@H](C)CCc1ccc(C)c(O)c1C(=O)O)[C@H]1O[C@](CC)([C@H]2CC[C@](O)(CC)[C@H](C)O2)C[C@@H]1C [Lasalocid sodium salt] (hit class: G1-phase inhibitor) | 8.33% |
| Cc1cc([N+](=O)[O-])ccc1NCc1ccc(F)c(F)c1 (hit class: G1-phase inhibitor) | 9.44% |
| COc1c(C)c2c(c(O)c1C/C=C(\C)CCC(=O)O)C(=O)OC2 [Mycophenolic acid] (hit class: S-phase inhibitor) | 27.7% |
| O=C1c2c(O)ccc(O)c2C(=O)c2c(NCCNCCO)ccc(NCCNCCO)c21 [Mitoxantrone dihydrochloride] (hit class: G1-phase inhibitor) | 6.2% |
| Cc1ccc(-c2cc(-c3ccccc3Cl)[nH]n2)c(O)c1 (hit class: G1-phase inhibitor) | 7.81% |
| O=C(COc1ccc(Cl)cc1)NC(Cc1c[nH]c2ccccc12)C(=O)O (configuration not stated) (hit class: G1-phase inhibitor) | 6.86% |
| CC(=O)C1=C(O)C(=O)N(CC(=O)O)C1c1ccccc1F (configuration not stated) (hit class: S-phase inhibitor) | 20.4% |
| COc1ccc(C(=O)c2coc3ccc(OC)cc3c2=O)cc1 (hit class: G1-phase inhibitor) | 7.3% |
| COc1[nH]c2ccccc2c1C=NO (hit class: S-phase inhibitor) | 19.8% |
| C[C@@H]1C[C@H]2[C@@H]3C[C@H](F)C4=CC(=O)C=C[C@]4(C)[C@@]3(Cl)[C@@H](O)C[C@]2(C)[C@H]1C(=O)COC(=O)C(C)(C)C [Clocortolone pivalate] (hit class: S-phase inhibitor) | 23.2% |
| CCN(CC)Cc1c(O)ccc2c(=O)c(-c3ccccc3)coc12 (hit class: S-phase inhibitor) | 22.3% |
| COc1ccc(CSc2nncn2N)cc1 (hit class: S-phase inhibitor) | 19.7% |
| Cc1cc(N2CCCCC2)c(F)cc1[N+](=O)[O-] (hit class: S-phase inhibitor) | 29.5% |
| C[C@@H]1CCC[C@H](C)N1NC(=O)c1ccc(Cl)c(S(N)(=O)=O)c1 [Clopamide] (hit class: G1-phase inhibitor) | 8.75% |
| Nc1ccn([C@H]2CC[C@@H](CO)O2)c(=O)n1 [Zalcitabine] (hit class: S-phase inhibitor) | 21.2% |
| c1ccc2c(c1)Nc1nc3ccccc3nc1O2 (hit class: G1-phase inhibitor) | 7.38% |
